# Targets with a hit are over-represented here; the source holds about 8,800 in all. About 0.5% of all pairs of compound and target were hits.
# Compound: CS(=O)(=O)CCNCc1ccc(-c2ccc3ncnc(Nc4ccc(OCc5cccc(F)c5)c(Cl)c4)c3c2)o1 [lapatinib]
# Assay: log2 fold change, soluble protein after heating vs DMSO (PISA); higher = thermal stabilisation; K562 lysate, 10 uM; active = over 0.2 and 3.5 SD of the protein, either way, in both replicates (recomputed)
# Outline: (§1)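 A 30 min treatment with 10 μM compound was applied to crude K562 extract at 1 mg/mL protein in PBS pH 7.4 with 1 mM MgCl2. Heating for 3 min spanned 48°C-58°C, after which aliquots were pooled, adjusted to 0.5% NP-40 at 4°C and spun at 21,000xg for 90 min. TMTpro 16plex LC-MS/MS of the supernatant, with channel sums equalised, gave values recorded as log-two fold change in thermal stability against solvent controls, from duplicates.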
# Sequence of UniProt Q15544 (Q15544 whole entry, looked up): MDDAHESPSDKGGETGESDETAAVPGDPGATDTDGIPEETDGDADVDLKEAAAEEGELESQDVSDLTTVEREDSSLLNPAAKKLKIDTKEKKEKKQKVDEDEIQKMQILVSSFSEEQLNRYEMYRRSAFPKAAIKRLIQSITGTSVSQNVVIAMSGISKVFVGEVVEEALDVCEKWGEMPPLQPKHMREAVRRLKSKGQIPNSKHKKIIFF
# Sequence of UniProt Q96CQ1 (Q96CQ1 whole entry, looked up): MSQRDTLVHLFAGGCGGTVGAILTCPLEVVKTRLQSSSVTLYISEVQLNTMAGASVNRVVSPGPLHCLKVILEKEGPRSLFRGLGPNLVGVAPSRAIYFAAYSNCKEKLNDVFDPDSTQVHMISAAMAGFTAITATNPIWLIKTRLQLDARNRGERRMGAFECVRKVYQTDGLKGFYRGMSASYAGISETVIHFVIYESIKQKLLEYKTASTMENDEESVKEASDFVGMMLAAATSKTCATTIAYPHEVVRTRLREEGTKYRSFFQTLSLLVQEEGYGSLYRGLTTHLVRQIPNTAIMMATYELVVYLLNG
# Sequence of UniProt Q13309 (Q13309 whole entry, looked up): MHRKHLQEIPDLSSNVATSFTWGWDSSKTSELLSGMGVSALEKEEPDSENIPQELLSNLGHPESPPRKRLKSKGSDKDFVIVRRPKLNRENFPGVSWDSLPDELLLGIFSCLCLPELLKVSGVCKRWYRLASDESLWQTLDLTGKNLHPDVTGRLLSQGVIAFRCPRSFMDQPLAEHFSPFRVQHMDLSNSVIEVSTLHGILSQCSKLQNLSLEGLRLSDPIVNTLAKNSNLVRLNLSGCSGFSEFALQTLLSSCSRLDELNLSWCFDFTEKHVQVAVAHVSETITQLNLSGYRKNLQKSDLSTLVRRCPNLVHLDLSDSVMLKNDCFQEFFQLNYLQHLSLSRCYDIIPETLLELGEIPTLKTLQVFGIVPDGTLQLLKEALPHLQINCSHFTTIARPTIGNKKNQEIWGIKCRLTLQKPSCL
# Sequence of UniProt Q9Y2D2 (Q9Y2D2 whole entry, looked up): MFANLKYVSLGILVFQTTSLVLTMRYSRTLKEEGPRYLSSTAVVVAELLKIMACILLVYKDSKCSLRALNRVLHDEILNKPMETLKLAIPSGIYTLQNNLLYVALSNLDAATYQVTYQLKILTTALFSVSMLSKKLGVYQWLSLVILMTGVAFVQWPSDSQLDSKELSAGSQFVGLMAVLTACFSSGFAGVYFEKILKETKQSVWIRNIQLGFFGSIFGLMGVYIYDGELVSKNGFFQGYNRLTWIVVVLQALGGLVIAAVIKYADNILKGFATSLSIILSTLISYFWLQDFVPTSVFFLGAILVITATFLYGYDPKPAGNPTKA
# Sequence of UniProt Q8IVJ1 (Q8IVJ1 whole entry, looked up): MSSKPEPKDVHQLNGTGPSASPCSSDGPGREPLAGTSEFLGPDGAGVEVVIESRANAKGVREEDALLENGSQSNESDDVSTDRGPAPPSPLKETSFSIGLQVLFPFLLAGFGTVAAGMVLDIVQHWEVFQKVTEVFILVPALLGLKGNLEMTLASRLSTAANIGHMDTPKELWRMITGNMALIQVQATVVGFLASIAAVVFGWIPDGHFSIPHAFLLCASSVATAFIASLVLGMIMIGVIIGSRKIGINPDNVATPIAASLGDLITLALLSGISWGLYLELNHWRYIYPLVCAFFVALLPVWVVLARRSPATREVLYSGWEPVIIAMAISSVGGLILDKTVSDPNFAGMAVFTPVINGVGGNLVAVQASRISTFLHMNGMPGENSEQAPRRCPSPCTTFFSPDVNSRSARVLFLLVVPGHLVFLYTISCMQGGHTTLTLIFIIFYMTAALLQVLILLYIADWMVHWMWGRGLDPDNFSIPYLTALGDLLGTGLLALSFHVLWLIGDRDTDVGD
# Sequence of UniProt O95793 (O95793 whole entry, looked up): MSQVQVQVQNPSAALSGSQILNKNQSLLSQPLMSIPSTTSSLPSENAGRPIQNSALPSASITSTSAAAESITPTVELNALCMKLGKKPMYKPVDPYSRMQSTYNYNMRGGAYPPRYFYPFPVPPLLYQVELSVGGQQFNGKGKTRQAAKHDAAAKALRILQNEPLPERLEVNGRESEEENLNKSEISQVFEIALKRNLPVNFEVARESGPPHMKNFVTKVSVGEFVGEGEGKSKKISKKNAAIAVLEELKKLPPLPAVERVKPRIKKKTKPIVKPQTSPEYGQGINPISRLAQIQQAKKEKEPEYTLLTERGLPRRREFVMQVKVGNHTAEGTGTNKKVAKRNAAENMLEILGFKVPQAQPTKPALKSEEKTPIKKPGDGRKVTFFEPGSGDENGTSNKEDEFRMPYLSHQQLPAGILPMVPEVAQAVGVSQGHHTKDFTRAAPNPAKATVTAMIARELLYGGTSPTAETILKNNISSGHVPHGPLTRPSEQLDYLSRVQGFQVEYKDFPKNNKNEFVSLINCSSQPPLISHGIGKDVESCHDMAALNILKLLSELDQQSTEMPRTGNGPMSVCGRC
# Sequence of UniProt P12931 (P12931 whole entry, looked up): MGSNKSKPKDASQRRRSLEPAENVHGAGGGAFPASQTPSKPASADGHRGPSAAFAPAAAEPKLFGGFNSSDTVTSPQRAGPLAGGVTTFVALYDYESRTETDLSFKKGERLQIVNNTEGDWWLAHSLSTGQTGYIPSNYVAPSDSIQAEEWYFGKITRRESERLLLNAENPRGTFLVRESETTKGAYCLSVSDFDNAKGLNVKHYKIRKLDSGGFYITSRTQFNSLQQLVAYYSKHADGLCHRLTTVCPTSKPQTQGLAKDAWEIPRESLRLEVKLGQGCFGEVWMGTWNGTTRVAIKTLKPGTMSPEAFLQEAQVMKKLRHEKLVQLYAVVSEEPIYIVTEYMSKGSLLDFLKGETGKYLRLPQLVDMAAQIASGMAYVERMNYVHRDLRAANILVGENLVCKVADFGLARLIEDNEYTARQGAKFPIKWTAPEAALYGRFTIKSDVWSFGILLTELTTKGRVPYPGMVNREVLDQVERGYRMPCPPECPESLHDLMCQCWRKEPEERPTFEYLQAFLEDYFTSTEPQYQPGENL
# Sequence of UniProt Q13487 (Q13487 whole entry, looked up): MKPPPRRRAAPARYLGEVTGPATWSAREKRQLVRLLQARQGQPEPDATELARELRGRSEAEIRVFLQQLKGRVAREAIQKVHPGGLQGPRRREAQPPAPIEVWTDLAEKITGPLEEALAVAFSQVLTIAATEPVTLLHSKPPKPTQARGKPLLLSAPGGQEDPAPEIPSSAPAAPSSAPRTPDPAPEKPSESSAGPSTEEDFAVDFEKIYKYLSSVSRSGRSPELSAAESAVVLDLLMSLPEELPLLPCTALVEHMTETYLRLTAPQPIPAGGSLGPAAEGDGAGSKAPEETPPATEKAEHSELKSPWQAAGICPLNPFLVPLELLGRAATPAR
# Sequence of UniProt P51532 (P51532 whole entry, looked up): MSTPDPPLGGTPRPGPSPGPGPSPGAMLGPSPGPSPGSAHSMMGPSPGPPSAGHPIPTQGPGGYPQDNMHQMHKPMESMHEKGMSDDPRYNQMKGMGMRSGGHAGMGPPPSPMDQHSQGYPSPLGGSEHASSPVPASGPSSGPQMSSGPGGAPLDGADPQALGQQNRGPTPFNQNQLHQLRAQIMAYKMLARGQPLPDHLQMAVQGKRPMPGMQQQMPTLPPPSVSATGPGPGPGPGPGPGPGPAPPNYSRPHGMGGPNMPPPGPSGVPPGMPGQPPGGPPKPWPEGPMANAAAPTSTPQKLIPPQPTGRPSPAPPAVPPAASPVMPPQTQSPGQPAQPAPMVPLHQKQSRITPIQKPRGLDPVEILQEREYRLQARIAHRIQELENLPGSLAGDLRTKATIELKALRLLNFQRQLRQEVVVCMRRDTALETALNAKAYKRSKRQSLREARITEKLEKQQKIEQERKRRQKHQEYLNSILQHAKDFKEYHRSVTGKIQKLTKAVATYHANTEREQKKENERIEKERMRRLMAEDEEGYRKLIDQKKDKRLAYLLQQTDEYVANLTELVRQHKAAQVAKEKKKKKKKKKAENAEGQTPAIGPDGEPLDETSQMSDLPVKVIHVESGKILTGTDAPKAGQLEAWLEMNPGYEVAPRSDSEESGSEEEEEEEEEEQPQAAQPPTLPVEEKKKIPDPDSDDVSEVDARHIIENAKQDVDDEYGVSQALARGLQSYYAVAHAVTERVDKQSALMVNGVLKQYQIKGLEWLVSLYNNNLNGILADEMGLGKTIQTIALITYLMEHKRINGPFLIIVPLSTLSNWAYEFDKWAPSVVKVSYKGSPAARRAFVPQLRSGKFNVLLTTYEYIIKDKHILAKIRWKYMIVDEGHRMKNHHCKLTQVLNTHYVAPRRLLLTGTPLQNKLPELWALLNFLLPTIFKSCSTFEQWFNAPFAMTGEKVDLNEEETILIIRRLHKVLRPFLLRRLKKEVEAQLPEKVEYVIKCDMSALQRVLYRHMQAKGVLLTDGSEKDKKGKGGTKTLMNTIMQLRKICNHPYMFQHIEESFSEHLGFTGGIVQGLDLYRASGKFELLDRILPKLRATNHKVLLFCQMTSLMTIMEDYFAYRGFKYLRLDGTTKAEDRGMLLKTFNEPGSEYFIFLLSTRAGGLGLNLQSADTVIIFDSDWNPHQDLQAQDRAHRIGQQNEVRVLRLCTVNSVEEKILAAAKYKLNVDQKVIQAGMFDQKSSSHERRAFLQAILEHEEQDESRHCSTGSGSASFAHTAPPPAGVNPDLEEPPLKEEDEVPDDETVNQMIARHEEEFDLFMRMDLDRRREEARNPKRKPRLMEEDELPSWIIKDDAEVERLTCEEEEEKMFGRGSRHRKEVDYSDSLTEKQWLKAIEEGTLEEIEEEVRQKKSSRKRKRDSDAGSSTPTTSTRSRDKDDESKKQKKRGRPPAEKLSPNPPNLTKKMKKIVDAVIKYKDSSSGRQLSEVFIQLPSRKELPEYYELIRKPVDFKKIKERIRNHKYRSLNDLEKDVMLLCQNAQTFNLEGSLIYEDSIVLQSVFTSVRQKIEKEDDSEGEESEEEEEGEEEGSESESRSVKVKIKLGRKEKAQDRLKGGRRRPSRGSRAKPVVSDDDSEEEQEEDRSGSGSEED
row,Target,log2 fold change
1,SNRPD2 (UniProt K7EJB5),0.005 (inactive)
2,SLC12A6 isoform 2 (UniProt Q9UHW9),-0.019 (inactive)
3,SMARCA4 isoform 4 (UniProt P51532),-0.072 (inactive)
4,SLC41A1 (UniProt Q8IVJ1),-0.059 (inactive)
5,SSX5 isoform 2 (UniProt O60225),0.042 (inactive)
6,SYK (UniProt P43405),-0.086 (inactive)
7,SRC isoform 2 (UniProt P12931),-0.001 (inactive)
8,SKP2 (UniProt Q13309),-0.275 (inactive)
9,SZT2 (UniProt Q5T011),0.275 (inactive)
10,SLC40A1 (UniProt Q9NP59),-0.019 (inactive)
11,SLC25A36 (UniProt Q96CQ1),-0.019 (inactive)
12,SPAG1 (UniProt Q07617),-0.058 (inactive)
13,SMPD2 (UniProt O60906),0.015 (inactive)
14,SLC35A3 isoform 2 (UniProt Q9Y2D2),-0.097 (inactive)
15,SNAP23 isoform 2 (UniProt O00161),0.075 (inactive)
16,SHB (UniProt Q15464),-0.07 (inactive)
17,TAF11 (UniProt Q15544),0.003 (inactive)

# Compound: CS(=O)(=O)N1CCN(Cc2cc3nc(-c4cccc5[nH]ncc45)nc(N4CCOCC4)c3s2)CC1 [pictilisib]
# Assay: as above
# Outline: as §1
row,Target,log2 fold change
1,SNAPC2 (UniProt Q13487),0.08 (inactive)
2,SMC4 (UniProt C9JJ64),0.006 (inactive)
3,SSX5 isoform 2 (UniProt O60225),0.082 (inactive)
4,STAU1 isoform 3 (UniProt O95793),0.048 (inactive)
5,SYK (UniProt P43405),0.017 (inactive)
6,SRC isoform 2 (UniProt P12931),-0.078 (inactive)
7,SLU7 (UniProt O95391),0.006 (inactive)
8,SZT2 (UniProt Q5T011),0.189 (inactive)
9,SPAG1 (UniProt Q07617),0.17 (inactive)
10,SLCO4A1 (UniProt Q96BD0),-0.687 (active)

# Compound: C[C@@H](Oc1cc(-c2cnn(C3CCNCC3)c2)cnc1N)c1c(Cl)ccc(F)c1Cl [crizotinib]
# Assay: as above
# Outline: as §1
row,Target,log2 fold change
1,SNRPD2 (UniProt K7EJB5),-0.202 (inactive)
2,SNAPC2 (UniProt Q13487),-0.007 (inactive)
3,STAR (UniProt P49675),-0.123 (inactive)
4,SLC12A6 isoform 2 (UniProt Q9UHW9),-0.051 (inactive)
5,SMARCA4 isoform 4 (UniProt P51532),0 (inactive)
6,SLC41A1 (UniProt Q8IVJ1),0.141 (inactive)
7,STAU1 isoform 3 (UniProt O95793),0.049 (inactive)
8,SIN3B (UniProt O75182),-0.057 (inactive)
9,SKP2 (UniProt Q13309),-0.159 (inactive)
10,SLU7 (UniProt O95391),0.054 (inactive)
11,SLC40A1 (UniProt Q9NP59),0.111 (inactive)
12,STK26 isoform 3 (UniProt Q9P289),0.095 (inactive)
13,SLC25A36 (UniProt Q96CQ1),0.022 (inactive)
14,STK38L (UniProt Q9Y2H1),-0.059 (inactive)
15,SPAG1 (UniProt Q07617),0 (inactive)
16,SLC35A3 isoform 2 (UniProt Q9Y2D2),-0.267 (inactive)
17,SHB (UniProt Q15464),-0.044 (inactive)
18,STK17B (UniProt O94768),-0.255 (inactive)
19,TAF11 (UniProt Q15544),-0.085 (inactive)

# Compound: C[C@H](C1=CC=C(C=C1)C(=O)NC2=C3C=CNC3=NC=C2)N
# Assay: as above
# Outline: as §1
row,Target,log2 fold change
1,STK17A (UniProt Q9UEE5),0.315 (inactive)
2,SNAPC2 (UniProt Q13487),0.024 (inactive)
3,STAR (UniProt P49675),0.117 (inactive)
4,SMARCA4 isoform 4 (UniProt P51532),0.024 (inactive)
5,SLC41A1 (UniProt Q8IVJ1),-0.09 (inactive)
6,SSX5 isoform 2 (UniProt O60225),-0.476 (inactive)
7,STAU1 isoform 3 (UniProt O95793),-0.298 (inactive)
8,SYK (UniProt P43405),-0.479 (active)
9,SRC isoform 2 (UniProt P12931),0.151 (inactive)
10,SIN3B (UniProt O75182),-0.318 (inactive)
11,SKP2 (UniProt Q13309),-0.098 (inactive)
12,SLU7 (UniProt O95391),-0.187 (inactive)
13,SZT2 (UniProt Q5T011),-0.108 (inactive)
14,SLC40A1 (UniProt Q9NP59),-0.164 (inactive)
15,SHC1 (UniProt P29353),0.029 (inactive)
16,SLC25A36 (UniProt Q96CQ1),0.029 (inactive)
17,SMPD2 (UniProt O60906),0.106 (inactive)
18,SLC35A3 isoform 2 (UniProt Q9Y2D2),-1.02 (active)
19,SNAP23 isoform 2 (UniProt O00161),0.188 (inactive)
20,SHB (UniProt Q15464),-0.305 (inactive)
21,SLCO4A1 (UniProt Q96BD0),0.016 (inactive)
22,TAF11 (UniProt Q15544),-0.036 (inactive)
